Bioassay records: PubChem BioAssay, National Center for Advancing Translational Sciences (NCATS)
KB-V1 MDR tox = kills drug-selected multidrug resistant KB-V1 cells | KB-V1 MDR cells viability, CellTiter-Glo, 72 h | Potency, µM (titrated, usually from 46.1 µM), hits mostly cytotoxic | actives 3.4% (n = 400,000); note: nearly all actives have a fitted effect of over 60% in size
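Cytotoxicity via CellTiter-Glo luminescence after 72 h compound exposure at 37 degrees C. Cells: drug-selected KB-V1 line, DMEM phenol-red free plus 10% FBS. Compounds tested at multiple concentrations; normalized data fitted to concentration-effect curves.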
SW480 rereplic = DNA re-replication induction in SW480 cells | SW480 DNA re-replication, Hoechst DNA content imaging, 48 h | Potency, µM (titrated, usually from 46.1 µM), most hits filed as activators | actives 1.8% (n = 340,000) | AID 624297; note: nearly all actives have a fitted effect of over 55% in size
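Hoechst fluorescence of nuclei (405 nm excitation, 500-530 nm emission) measured by plate-scanning imager after 48 hr compound exposure at 37 C; re-replication scored as increased number of nuclei with elevated intensity.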
HT1080 IDH1KD tx = HT-1080 IDH1 knockdown cell toxicity (counter line) | HT-1080 IDH1 knockdown viability, ATP luminescence, 48 h | Potency, µM (doses to about 46.1 µM), actives largely listed as cytotoxic | actives 2% (n = 360,000) | AID 686971
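In this qHTS, HT-1080 cells depleted of IDH1 are exposed for 48 h at 37 °C to compound titrations. Toxicity is scored from CellTiter-Glo luminescence, with DMSO as full viability and medium alone as none.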
KB-3-1 tox = KB-3-1 parental cell cytotoxicity; Potency, µM (series often up to 46.1 µM), usual class: cytotoxic; KB-3-1 viability, CellTiter-Glo ATP luminescence, 72 h; actives 1.4% (n = 400,000); AID 1347075; note: nearly all actives have a fitted effect of over 60% in size
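Here the drug-naive KB-3-1 line serves as comparator for MDR sub-line selectivity; cells received compound titrations, 72 h at 37 °C, then CellTiter-Glo readout.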
MCF10A rereplic = inducers of DNA re-replication in MCF 10A breast cells | MCF 10A DNA re-replication, Hoechst nuclear intensity, 48 h | actives 2.9% (n = 350,000) | Potency, µM (series often up to 46.1 µM), most hits filed as activators | AID 624296; note: nearly all actives have a fitted effect of over 50% in size
HT1080-NT tox = kills 2HG-producing HT-1080-NT fibrosarcoma cells; Potency, µM (highest dose often 46.1 µM), usual class: cytotoxic; HT-1080-NT fibrosarcoma viability, CellTiter-Glo ATP luminescence, 48 h; actives 1.6% (n = 360,000);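 note: NT is the 2HG producing partner of a matched IDH1 knockdown line; nearly all actives have a fitted effect of over 55% in size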
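Toxicity toward the 2HG-producing NT line was scored as %Activity, normalised to DMSO and no-cell wells, from CellTiter-Glo luminescence after 48 hours' treatment.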
Of the large screens only hits and unclear results are named; the others gave an inactive call; ! = repeats disagree. Rows were chosen to be rich in hits. Some 7.9% of all compounds tested hit in one or more screens of this group. Calls come from the whole dose curve; as a rule, active = well fitted curve in the direction sought with a large enough effect; inconclusive = small, poorly fitted or top-dose-only effect, or another doubt; inactive = no such curve, though single readings can be large; an effect the other way counts as inactive or inconclusive.

Cc1ccccc1-n1ncc2c1CC(C)(C)CC2NC(=O)CCN1Cc2ccccc2C1=O (configuration not stated)	none
Cc1cccc(NC(=S)NC2CCCC2)c1C	none
Cc1cccnc1C(NC(=O)C1CCN(CCOc2ccc(Cl)cc2Cl)CC1)c1ccc(Cl)cc1 (configuration not stated)	KB-V1 MDR tox inconclusive, KB-3-1 tox inconclusive (no result: SW480 rereplic, MCF10A rereplic)
Cc1cc(C)c(C)c(S(=O)(=O)N2CCN(c3ncnc4ccccc34)CC2)c1C	KB-V1 MDR tox inconclusive, HT1080 IDH1KD tx 23µM, KB-3-1 tox 18µM, MCF10A rereplic 18µM, HT1080-NT tox inconclusive
C/C(=N\Nc1cccc2cccnc12)c1ccc(N)cc1	SW480 rereplic inconclusive
COc1ccc(C2=NN(c3ccc(C(=O)O)cc3)C(c3ccc(OC)c(OC)c3)C2)cc1 (configuration not stated)	SW480 rereplic 18µM, KB-3-1 tox inconclusive, MCF10A rereplic 3.3µM
CCOC1=C2CN(S(=O)(=O)c3ccc(C)cc3)C(c3cccc(Cl)c3)CC2N(S(=O)(=O)c2ccc(C)cc2)C(c2ccncc2)C1 (configuration not stated)	KB-V1 MDR tox inconclusive, KB-3-1 tox inconclusive (no result: SW480 rereplic, MCF10A rereplic)
CC(C)n1c(NCc2ccccc2O)nc2ccccc21	none
O=S(=O)(c1cccc(-c2csc(-c3ccccc3)n2)c1)N1CCOCC1	SW480 rereplic inconclusive
Cc1ccc(C)c(-n2cc(CNCCCn3cccn3)c(-c3ccccc3)n2)c1	SW480 rereplic 16µM, HT1080 IDH1KD tx inconclusive, MCF10A rereplic inconclusive, HT1080-NT tox 21µM
COc1ccc(-c2cnc(SCC(=O)Nc3ccc4c(c3)OCO4)n2Cc2ccco2)cc1	MCF10A rereplic inconclusive, HT1080-NT tox inconclusive
CCOc1ccccc1NS(=O)(=O)c1csc(C(N)=O)c1	none
Cc1c(CNC2CCCCCC2)c(C(=O)O)c(C)n1Cc1ccc(F)cc1Cl	none (no result: SW480 rereplic, HT1080 IDH1KD tx, MCF10A rereplic, HT1080-NT tox)
CCN(CC)S(=O)(=O)c1ccc(C)c(NC(=O)Cc2ccc(S(=O)(=O)N3CCOCC3)s2)c1	none
Cc1nc(NC(=S)NC(=O)c2cncc(Br)c2)ccc1Br	KB-V1 MDR tox 3.66µM, KB-3-1 tox inconclusive
O=C(CN1CCN(C(=O)C2CC2)CC1)Nc1cc(C(F)(F)F)cc(C(F)(F)F)c1	KB-V1 MDR tox 21µM
CCCCc1ccc(NS(=O)(=O)c2cccc(C(=O)N3CCNC(=O)C3)c2)cc1	none
Fc1ccc(-n2ncc3c(NCCCN4CCOCC4)ncnc32)cc1	none (no result: SW480 rereplic, HT1080 IDH1KD tx, MCF10A rereplic, HT1080-NT tox)
O=C(/C=C/c1ccc2c(c1)OCO2)Nc1nc(-c2ccccc2)cs1	KB-V1 MDR tox inconclusive, HT1080 IDH1KD tx inconclusive, KB-3-1 tox 7.3µM, MCF10A rereplic inconclusive
CCOc1cc(/C=N/N=C(N)N)ccc1OCc1ccc(Cl)cc1	KB-V1 MDR tox inconclusive, SW480 rereplic inconclusive, HT1080 IDH1KD tx inconclusive, KB-3-1 tox inconclusive, MCF10A rereplic 18.4µM, HT1080-NT tox inconclusive
CCC(C)NC(=O)C1c2ccccc2C(=O)N1Cc1ccc(OC)cc1OC (configuration not stated)	none
Cc1cc(C)cc(NC(=O)CSc2nc3c(c(=O)[nH]2)CN(Cc2ccc(F)cc2)CC3)c1	KB-V1 MDR tox 21µM!
O=c1c2ccccc2cnn1-c1nc2ccccc2[nH]1	KB-V1 MDR tox inconclusive, HT1080 IDH1KD tx 3.7µM, KB-3-1 tox inconclusive, HT1080-NT tox 3.7µM
CCOc1ccc2nc(N(CCCN(C)C)C(=O)c3ccc(S(=O)(=O)N4CCCC4)cc3)sc2c1	none
Cn1c(=O)c2c(ncn2CCOc2cccc(Br)c2)n(C)c1=O	KB-V1 MDR tox inconclusive, KB-3-1 tox 10.3µM, HT1080-NT tox inconclusive
O=[N+]([O-])c1ccc(COc2cccc(CNc3ccc(F)cc3)c2)cc1	KB-V1 MDR tox 20.6µM
O=C(CCSCCC(=O)NN=Cc1ccccc1O)NN=Cc1ccccc1O	MCF10A rereplic 16µM (no result: KB-V1 MDR tox, KB-3-1 tox)
COc1ccc(CCNc2oc(-c3ccccc3OC)nc2C#N)cc1	HT1080 IDH1KD tx inconclusive
CC(C)Oc1ccc(CNC(=O)c2cccc(NC(=O)N3CCSc4ncccc43)c2)cc1	none (no result: SW480 rereplic, HT1080 IDH1KD tx, MCF10A rereplic, HT1080-NT tox)
